For orientation: AC50 means the concentration at which the activity in the assay is half-maximal.

Several values for one entry are separate records, joined by “and”; a condition that tells them apart may be missing. Equal values may be shown once. The whole screen tested about 16,000 compounds, of which about 5,800 (36%) were called active. About 23% were inconclusive and are not listed. The list shows a part of the results. Unmarked numbers belong to inactive results. Calls follow the shape of the dose curve; as a rule, active = well fitted curve in the direction sought with a large enough effect; inconclusive = small, poorly fitted or top-dose-only effect, or effect the other way; inactive = no such curve, though single readings can be large or run the other way.
% is scaled to controls: 0 for no effect and ±100 for the full control effect.

This assay deals with Cytochrome P450 2C19 (Homo sapiens) (UniProt P33261). Put plainly: Cytochrome panel assay with activity outcomes. The conditions noted are these: recombinant CYP, pro-luciferin dealkylation, luminescence, p450-cyp2c19; series mostly up to 57.1 µM; activity, negative = inhibition: at the top concentration.
Cytochrome P450 2C19 (Homo sapiens), sequence (P33261 whole entry, looked up): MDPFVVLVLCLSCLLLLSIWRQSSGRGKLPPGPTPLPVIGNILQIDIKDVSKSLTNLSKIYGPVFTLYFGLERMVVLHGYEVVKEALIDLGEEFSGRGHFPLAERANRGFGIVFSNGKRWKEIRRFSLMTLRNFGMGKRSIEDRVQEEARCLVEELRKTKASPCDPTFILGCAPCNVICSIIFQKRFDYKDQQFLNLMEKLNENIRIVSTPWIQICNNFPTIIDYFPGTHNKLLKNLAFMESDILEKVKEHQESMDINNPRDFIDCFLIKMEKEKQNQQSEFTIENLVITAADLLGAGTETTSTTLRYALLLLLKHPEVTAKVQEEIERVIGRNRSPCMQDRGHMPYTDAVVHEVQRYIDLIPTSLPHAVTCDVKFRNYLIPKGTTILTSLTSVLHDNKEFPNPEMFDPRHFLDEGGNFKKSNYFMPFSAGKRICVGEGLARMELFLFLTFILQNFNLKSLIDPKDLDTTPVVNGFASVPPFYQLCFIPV
As to `COc1cc(C)cc(OC)c1/C=C\C(=O)O`, the activity, negative = inhibition was -0.542% [at 11.4 µM]. As for `CN(Cc1ccco1)c1ncnc2ccc(-c3ccccc3C#N)cc12`, the AC50 is 1.26 µM (active).

Consider `Cc1cc2cc(CNC(=O)CC(C)C)ccc2n1C`, for which the AC50 is 11.2 µM (active).

Regarding `O=C1CCCc2ccccc2N1Cc1cccc(Cl)c1`, the AC50 is 0.501 µM (active). For the compound `CS(=O)(=O)Nc1cccc(-c2ccc3ncnc(NCc4cccnc4)c3c2)c1`, the half-maximal activity concentration (AC50) is 0.0501 µM (active).

For the compound `C[C@H](O)[C@H](O)[C@@H]1CNc2nc(N)[nH]c(=O)c2N1`, the AC50 result is “inactive”.

Regarding `CCOC(=O)C1=C[C@@]2(CC)CCCN3CCc4c(n1c1ccccc41)[C@H]32`, the AC50 result was “inactive”.

`CCn1cc(C(=O)N/N=C(/C)c2ccc(F)cc2)c(=O)c2cc(F)c(N3CCCC3)cc21`: the AC50 was 4.47 µM (active). Take `c1ccc(-c2nnn(CCN3CCCCC3)n2)cc1`: the half-maximal activity concentration (AC50) is 1.26 µM (active).

`Fc1ccc(-c2[nH]ncc2-c2nnnn2-c2ccccc2)c(F)c1`: the AC50 was 0.631 µM (active). As to `N#CCCn1c(=O)c(-c2cccc(C#N)c2)nc2cnc(Oc3cccc(Cl)c3)nc21`, the “activity, negative = inhibition” value was -21.1%. For `CCCC/C=C/C(NC(=O)c1ccccc1)c1ccccc1` (stereo not given), the half-maximal activity concentration (AC50) was 7.94 µM (active). In the case of `CC(CCc1ccccc1)NC(=O)C(=O)NCCO` (stereo not given), the half-maximal activity concentration (AC50) is 31.6 µM (active). On to `N#CCCn1c(=O)c(-c2ccccc2)nc2cnc(Oc3cccc(Cl)c3)nc21`, for which the “activity, negative = inhibition” value is -37.6%. For the compound `COc1ccc(C(=O)N/N=C(\C)Cn2nc([N+](=O)[O-])cc2C)cc1`, the “activity, negative = inhibition” value was -29%.

Take `O=C(c1cccc(F)c1)N1CCC2(CC1)CN(C(c1ccccc1)c1ccccc1)C2`: the “activity, negative = inhibition” value was 18.4%. Take `Cc1ccc(-n2nnnc2C(=Cc2ccc(N(C)C)cc2)c2nnnn2-c2ccc(C)cc2)cc1`: the AC50 is 1.26 µM (active). Turning to `O=C1c2ccccc2C(=O)N1CC1c2ccccc2CCN1S(=O)(=O)c1ccccc1` (stereo not given), the half-maximal activity concentration (AC50) was 2 µM (active). In the case of `Cc1cccc2cc(=O)[nH]c(C)c12`, the “activity, negative = inhibition” value was -20%. On to `CC(C)n1nnnc1-c1cc(Cl)cc(Cl)c1`, for which the concentration at half-maximal activity (AC50) was 7.94 µM (active).

With `O=C(CSc1nc(-c2ccccc2)cs1)N1CCc2ccccc21`, the half-maximal activity concentration (AC50) is 2 µM (active). On to `C[C@H](C(=O)c1ccccc1)[C@@H](c1ccccc1)N1CCOCC1`, for which the AC50 was 1.58 µM (active). Regarding `CSC1(SC2=NCCN2)SC2(NCCN2)S1`, the AC50 is 1.58 µM (active). Turning to `CCC(=O)OCc1c(C(F)(F)F)nn(C)c1Sc1ccc(F)cc1`, the AC50 was 1.41 µM (active).

Regarding `O=C(Nc1ccc2ncccc2c1)Nc1ccc2ncccc2c1`, the activity, negative = inhibition is 14.5% [at 11.4 µM]. In the case of `O=C(NCc1ccco1)c1ccc2c(=O)n(-c3ccccc3)c(=S)[nH]c2c1`, the “activity, negative = inhibition” value was -24.2%. Still for that read-out and setting: the same measure for `c1cc(CNCCN2CCNCC2)ccn1`: -34.1% [at 11.4 µM]. `Cc1cccc(N(CC(=O)NCCSCc2ccco2)S(=O)(=O)c2ccccc2)c1`: the half-maximal activity concentration (AC50) is 2.51 µM (active). `N#Cc1c(N2CCCCC2)nc(N)c2c(N)nc3c(c12)CC(c1ccccc1)O3` (stereo not given): the concentration at half-maximal activity (AC50) was 6.31 µM (active). With `COC(=O)C1=C(C)Nc2ncnn2C1c1cccnc1` (stereo not given), the “activity, negative = inhibition” value was -24.7%.

For `COc1ccc(CCC(C)Nc2cccc(F)c2)cc1` (stereo not given), the AC50 is 0.891 µM (active). With `CCOC(=O)c1cc(C(=O)OCC)cc(-n2cc(O)c(C(=O)OCC)n2)c1`, the AC50 was 14.1 µM (active).

As for `CN(C)CCNc1nc2c(c(=O)n(C)c(=O)n2C)n1C`, the activity, negative = inhibition was -4.31% [at 11.4 µM].

As for `O=C(O)CCC(=O)N1CCc2cc(S(=O)(=O)N3CCCCC3)ccc21`, the “activity, negative = inhibition” value was -17%. With `C[N+](C)(C)/N=C\c1ccc(O)c(O)c1`, the activity, negative = inhibition was 12.7% [at 11.4 µM]. In the case of `COc1cccc(Cn2c(=O)c(CCc3ccccc3)nc3cnc(OC)nc32)c1`, the concentration at half-maximal activity (AC50) was 15.8 µM (active). Regarding `CCOC(=O)C1=C(c2ccccc2)N=c2s/c(=C\c3ccco3)c(=O)n2C1c1cccs1` (stereo not given), the AC50 was 2.24 µM (active). `C[n+]1ccccc1/C=N\O`: the activity, negative = inhibition is -8.91% [at 25.6 µM]. `Cc1cc(Cc2cc(Cc3cc(C)cc(C(C)(C)C)c3O)c(C)cc2C)c(O)c(C(C)(C)C)c1`: the AC50 was 1 µM (active).

As for `CCc1ccc(OCC(=O)Nc2ccc(-c3nc4ccccc4o3)c(O)c2)cc1`, the “activity, negative = inhibition” value is -6.32%. On to `CCO[C@H](c1cc(OC)cc([N+](=O)[O-])c1OC)[C@H](C)/C=C\CC(=O)OC`, for which the AC50 is 0.398 µM (active). As for `NN(CC(=O)O)CC(=O)O`, the activity, negative = inhibition is 14.5% [at 11.4 µM].

Consider `CCCc1nnc(NC(=O)CCC(=O)N2CCN(c3ccccn3)CC2)s1`, for which the AC50 result was “inactive”. For `OCCN(Cc1ccccc1)Cc1cccc(Cl)c1Cl`, the AC50 is 0.282 µM (active). With `C[C@@H]1NC(=O)C/C=C\[C@@H](C)[C@@H]2C=C[C@H](O)[C@@H](COC(=O)[C@H](C)NC(=O)C/C=C\[C@@H](C)[C@@H]3C=C[C@H](O)[C@@H](COC1=O)O3)O2`, the “activity, negative = inhibition” value is -11.5% [at 11.4 µM]. In the case of `O=C1c2cccnc2C(O)N1C1CCCCC1` (stereo not given), the “activity, negative = inhibition” value was -28.3%. Turning to `c1cncc(-c2cc(-c3cc(-c4cccnc4)n[nH]3)[nH]n2)c1`, the “activity, negative = inhibition” value is -4.18% [at 11.4 µM]. Consider `COc1ccccc1C1(CC(=O)Nc2nccs2)CCOC(C(C)C)C1` (stereo not given), for which the concentration at half-maximal activity (AC50) is 1.58 µM (active).

As to `Cc1cc(C)nc(NS(=O)(=O)c2ccc(N)cc2)n1`, the activity, negative = inhibition was -5.99% [at 25.6 µM]. Consider `OCCSCc1cc(Cl)cc(Cl)c1O`, for which the activity, negative = inhibition is -25.3% [at 11.4 µM]. For the compound `CCc1n[nH]c(=S)n1/N=C/c1ccc2c(c1)OCO2`, the “activity, negative = inhibition” value was -11.1%.

As to `CC(C)(C)C1CCC(OCC(O)CN2CCN(c3ccccc3)CC2)CC1` (stereo not given), the “activity, negative = inhibition” value is -16.8%. On to `CC(C)(CNC(=O)c1ccc([N+](=O)[O-])c(Cl)c1)CNC(=O)c1ccc([N+](=O)[O-])c(Cl)c1`, for which the AC50 is 2.24 µM (active). On to `C=CCNc1nc(SCC=C)nc2ccsc12`, for which the concentration at half-maximal activity (AC50) is 8.91 µM (active). Regarding `C=C1C(=O)C=C2CN(C(=O)c3ccccc3)[C@@](Cc3ccc(OC)cc3)(C(=O)OC)[C@@H]12`, the AC50 was 20 µM (active).

As to `C[C@@H](Cc1cccc(C(F)(F)F)c1)NCCOC(=O)c1ccccc1`, the activity, negative = inhibition is -54.8% [at 25.6 µM]. As for `C[N+]1(CCC(=O)c2ccco2)CC2CCC(CC2)C1` (stereo not given), the “activity, negative = inhibition” value was -31.3% [at 11.4 µM]. Regarding `CN(Cc1ccco1)c1ncncc1-c1ccccc1C(F)(F)F`, the AC50 was 3.98 µM (active).

For the compound `CC(=O)C=NCC(=O)O`, the activity, negative = inhibition was -14.5% [at 11.4 µM]. Turning to `NC(=S)c1ccc[n+]([C@@H]2O[C@@H](COP(=O)([O-])OP(=O)(O)OC[C@@H]3O[C@@H](n4cnc5c(N)ncnc54)[C@@H](OP(=O)(O)O)[C@H]3O)[C@@H](O)[C@H]2O)c1`, the “activity, negative = inhibition” value is -13%. Consider `CCOC(=O)CSc1nnc(CSc2nc3sc4c(c3c(=O)[nH]2)CCCC4)n1-c1ccccc1`, for which the AC50 is 2.51 µM (active). With `Cc1c(/C=N/NC(=O)c2ccc3c(c2)OCO3)cnn1C`, the AC50 result is “inactive”. With `COC(=O)c1sccc1NC(=O)CN(C)NS(=O)(=O)c1ccc(F)cc1`, the AC50 was 14.1 µM (active). Regarding `Nc1ccc(N(S(=O)(=O)c2ccccc2)S(=O)(=O)c2ccccc2)c(Cl)c1`, the AC50 was 0.158 µM (active).

As to `Cc1ccc(-c2nnc(-c3ccc(NC(=O)c4cccs4)cc3)o2)cc1`, the concentration at half-maximal activity (AC50) is 6.31 µM (active).

As to `Fc1ccc([C@H]2CCNC[C@H]2COc2ccc3c(c2)OCO3)cc1`, the “activity, negative = inhibition” value was 13.9%. On the same count and under the same terms, then `c1cncc(-c2nc(N3CCNCC3)c3ccccc3n2)c1`, with -18.2%. For the compound `Cn1cc(-c2nc3cncnc3n(C3CC3)c2=O)c2ccccc21`, the “activity, negative = inhibition” value is -6.89%. In the case of `O=C(C1CCCN(S(=O)(=O)c2cccc3nsnc23)C1)N1CC=C(c2ccccc2)CC1` (stereo not given), the half-maximal activity concentration (AC50) is 2.51 µM (active).

Turning to `C/C(=N\[N+](C)(C)C)c1ccc(C)c(C)c1`, the activity, negative = inhibition was 17.4% [at 11.4 µM]. On to `CCc1cccc2c(C=C(C#N)C#N)cn(CC(=O)N3CCCCC3)c12`, for which the “activity, negative = inhibition” value was 52.3%. Regarding `COC(=O)[C@@H]1CC[C@H](C)[C@@H](c2ccc(C)cc2)N1C(=O)c1ccc(/C=N\O[C@@H](C)c2cn([C@H](CO)Cc3ccccc3)nn2)cc1`, the AC50 was 3.98 µM (active). `O=S(=O)(Nc1ccc(Cc2ccncc2)cc1)c1ccc(Br)cc1`: the AC50 is 0.0224 µM (active). In the case of `C[C@]1(OC(=O)/C=C\c2ccccc2)C[C@@H](O)[C@@]2(O)C=CO[C@@H](O[C@H]3O[C@@H](CO)[C@@H](O)[C@@H](O)[C@@H]3O)[C@H]21`, the activity, negative = inhibition is -17.6% [at 25.6 µM]. As for `C=CCNC(=O)/C(=C\c1ccc2c(c1)OCO2)NC(=O)c1ccc(Br)cc1`, the concentration at half-maximal activity (AC50) is 8.91 µM (active).

Regarding `O=C(NCC1CCC(C(=O)O)CC1)OCc1ccccc1` (stereo not given), the “activity, negative = inhibition” value is -23.7%. Regarding `O=S(=O)(c1ccccc1)N1N=C(c2cccs2)CC1c1ccc(Br)cc1` (stereo not given), the concentration at half-maximal activity (AC50) was 2 µM (active). In the case of `O=C(Cc1ccc(Cl)cc1)Nc1cccc(-c2nnc(-c3ccco3)o2)c1`, the concentration at half-maximal activity (AC50) is 0.0158 µM (active). For `O=C(c1cnccn1)N1CCC2(CC1)CN(Cc1cc(C(F)(F)F)cc(C(F)(F)F)c1)C2`, the “activity, negative = inhibition” value is -28.5%.

Take `O=C1[C@H]2[C@H]3[C@H](O)[C@H](O)C/C(=N/OCc4ccccc4)[C@@H]3CC[C@@H]2C(=O)N1C[C@@H]1CCCO1`: the “activity, negative = inhibition” value was -0.01% [at 11.4 µM].

As for `S=C1SCN(C2CCCCCCCCCCC2)CN1C1CCCCCCCCCCC1`, the AC50 is 3.98 µM (active). As to `COc1ccc(-c2nc3cnc(Oc4cccc(Cl)c4)nc3n(C[C@H]3CCCO3)c2=O)cc1`, the “activity, negative = inhibition” value is -39%. `COc1ccc2nc3oc(C(=O)NCc4cccs4)cc3cc2c1`: the “activity, negative = inhibition” value is -60.4%. In the case of `CC1CC(OCC(O)CN2CCN(Cc3ccccc3)CC2)CC(C)(C)C1` (stereo not given), the “activity, negative = inhibition” value was -72.1%. With `Nc1ncnc2c([C@@H]3O[C@@H](CO)[C@H](O)[C@@H]3O)nsc12`, the activity, negative = inhibition was 20.7% [at 11.4 µM]. Turning to `CCOc1ccc(C(=O)Nc2ccccc2N2CCCC2)cc1`, the AC50 is 15.8 µM (active). For the compound `Cc1cc(C)n2c(SCC(=O)N(C)C3CCS(=O)(=O)C3)nnc2n1` (stereo not given), the “activity, negative = inhibition” value was -14.2%. Regarding `Cc1c(NC(=O)CSc2nnnn2C)c(=O)n(-c2ccccc2)n1C`, the “activity, negative = inhibition” value is -10.8%. On to `O=C(NCc1ccccc1)c1sc(=S)n2c1[nH]c(=O)c1ccccc12`, for which the AC50 was 11.2 µM (active). `C=CCNC(=O)c1ccccc1Cl`: the AC50 entry was “inactive”.

As to `CS(=O)(=O)c1ccc(/C=N\NC(N)=S)cc1`, the activity, negative = inhibition is -0.291% [at 11.4 µM]. In the case of `COc1ccc2[nH]cc(CCNc3nc(-c4ccc(C(=O)N(C)C)cc4)nc4ccccc34)c2c1`, the AC50 is 3.16 µM (active). Consider `Cc1ccc(-c2ccc(=O)n(CC(=O)NCc3ccco3)n2)cc1`, for which the concentration at half-maximal activity (AC50) was 7.94 µM (active). For `N#C/C(=C\c1ccc(O)c(O)c1)C(=O)NCCCc1ccccc1`, the half-maximal activity concentration (AC50) was 10 µM (active). For the compound `Cc1ccc(S(=O)(=O)N[C@H]2COC(=O)CC=C[C@@H](C)[C@H]3C=C[C@H](O)[C@@H](COC(=O)CC=C[C@H]2C)O3)cc1`, the activity, negative = inhibition was 14.2% [at 11.4 µM] and 5.29% [at 11.4 µM].

The values above are taken from PubChem BioAssay AID1851 (National Center for Advancing Translational Sciences (NCATS), 2009).
